KCNQ2 block: rat KCNQ2 potassium channel inhibitors, primary screen, cell-based, CHO-K1, FluxOR thallium flux, B-score; Potassium voltage-gated channel subfamily KQT member 2 (Rattus norvegicus), O88943; 20 min; stronger effect = lower value; B-score at 10 µM; 310,000 compounds, 1.1% hits; AID 2156, 2009;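 active means fluorescence ratio B-score at most minus 3 library SDs, with starting brightness B-score within 2 library SDs, cut at about -5.5 in these data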
Target sequence (O88943 whole entry, looked up): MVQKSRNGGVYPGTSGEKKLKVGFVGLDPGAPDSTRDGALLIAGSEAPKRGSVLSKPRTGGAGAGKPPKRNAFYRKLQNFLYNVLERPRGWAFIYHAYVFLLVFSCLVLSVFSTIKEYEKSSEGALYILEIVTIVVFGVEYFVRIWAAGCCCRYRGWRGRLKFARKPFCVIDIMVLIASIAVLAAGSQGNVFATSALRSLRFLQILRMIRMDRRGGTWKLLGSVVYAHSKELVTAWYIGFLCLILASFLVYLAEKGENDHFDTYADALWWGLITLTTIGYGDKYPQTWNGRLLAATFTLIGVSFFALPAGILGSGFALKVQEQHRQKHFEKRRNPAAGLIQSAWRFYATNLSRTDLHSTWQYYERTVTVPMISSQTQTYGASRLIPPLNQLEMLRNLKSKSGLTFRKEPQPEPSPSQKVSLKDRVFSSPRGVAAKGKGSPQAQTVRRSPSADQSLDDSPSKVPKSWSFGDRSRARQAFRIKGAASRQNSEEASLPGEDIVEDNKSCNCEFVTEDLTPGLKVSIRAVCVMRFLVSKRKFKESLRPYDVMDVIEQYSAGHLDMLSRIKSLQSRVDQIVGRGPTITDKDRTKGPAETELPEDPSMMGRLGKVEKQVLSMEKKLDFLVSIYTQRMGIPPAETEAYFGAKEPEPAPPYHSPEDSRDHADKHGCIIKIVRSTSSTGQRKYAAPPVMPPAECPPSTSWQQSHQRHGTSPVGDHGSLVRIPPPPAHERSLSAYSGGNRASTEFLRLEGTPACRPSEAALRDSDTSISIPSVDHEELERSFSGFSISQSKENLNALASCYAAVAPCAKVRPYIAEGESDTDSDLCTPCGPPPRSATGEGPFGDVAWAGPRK
KCNQ2 enhance: potentiators of rat KCNQ2 potassium channel | Potassium voltage-gated channel subfamily KQT member 2 (Rattus norvegicus), O88943 | CHO-K1 KCNQ2, FluxOR thallium flux fluorescence; stronger effect = higher value | B-score at 10 µM | 310,000 compounds, 0.54% hits | AID 2239, 2010;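 active means fluorescence ratio B-score at least 3 SD of library B-scores, with initial fluorescence B-score within 3 of them, cut at about 5.3 in these data; same plate scores as AID 2156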;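 further: B-score of peak minus minimum over baseline fluorescence ratio after K+ and Tl+ stimulus; positive B-score means potentiation of KCNQ2 with more thallium influx and brighter signal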
A number is an active result. A selection: hits, their analogues and other compounds. The true share with any hit is near 1.6%.

Screening COc1ccc(CCN2CCCC(CN(C)Cc3cc(OC)ccc3OC)C2)cc1 (stereo not drawn) returned KCNQ2 block inactive and KCNQ2 enhance inactive.
Screening C=CCn1c(SCC(=O)NC(C)(C)C)nnc1-c1ccccc1O returned KCNQ2 block inactive.
Screening CC(C)[C@H](NC(=O)N1CCn2c1nc1ccccc12)C(=O)NCc1ccc(F)cc1 returned KCNQ2 block inactive.
Screening CCN(CC)C(=O)Oc1ccc2ccccc2c1Br returned KCNQ2 block inactive.
CSc1n[nH]c(-c2sccc2OCc2ccc(C)cc2)n1 was read as KCNQ2 block -6.14 and KCNQ2 enhance inactive.
For COc1cccc(OC)c1C(=O)Nc1ccccc1NC(=O)c1c(OC)cccc1OC the results were KCNQ2 block inactive and KCNQ2 enhance inactive.
For O=Cc1ccccc1-c1cn(CCCOCc2ccccc2)nn1 the results were KCNQ2 block inactive.
CN(c1ccc(C(=O)NCc2ccncc2)cc1)S(=O)(=O)c1ccc(Cl)cc1 was read as KCNQ2 block inactive and KCNQ2 enhance inactive.
Screening CCc1ccc(OCC(=O)Nc2ccncc2)c(Br)c1 returned KCNQ2 block inactive and KCNQ2 enhance inactive.
Screening CC(/C=N/NC(=O)c1ccccc1F)c1ccccc1 (stereo not drawn) returned KCNQ2 block inactive and KCNQ2 enhance inactive.
Cc1ccccc1/C(N)=N/OC(=O)N1c2ccccc2Sc2ccccc21 was read as KCNQ2 block -5.8 and KCNQ2 enhance inactive.
Screening O=c1cc2c(nn1Cc1c(Cl)cccc1Cl)-c1ccccc1CC2 returned KCNQ2 block inactive and KCNQ2 enhance inactive.
COc1ccc(CNC(=O)COC(=O)C2CCC(C(C)(C)C)CC2)cc1 (stereo not drawn) was read as KCNQ2 block inactive.
`CCN(c1ccccc1)S(=O)(=O)c1cc2c3c(c1)CCN3C(=O)CC2` gave KCNQ2 block inactive and KCNQ2 enhance inactive.
`O=C(CC(C(=O)O)c1ccc(Cl)cc1)c1ccccc1` (stereo not drawn) gave KCNQ2 block inactive.
CC(OC(=O)C1CCN(S(=O)(=O)c2ccc(F)cc2)CC1)C(=O)NC1CCCCC1C (stereo not drawn) was read as KCNQ2 block inactive and KCNQ2 enhance inactive.
For O=C(Nc1nc2ccc(F)cc2s1)c1ccccn1 the results were KCNQ2 block inactive and KCNQ2 enhance 16.
`CCn1c(SCc2ccccc2Cl)nc2ccccc21` gave KCNQ2 block -6.6 and KCNQ2 enhance inactive.
For CC(C)OC(=O)CSc1nnc(CNc2cccc(Cl)c2)n1C the results were KCNQ2 block inactive and KCNQ2 enhance inactive.
COc1ccc(CSC(=N)N)cc1[N+](=O)[O-] was read as KCNQ2 block inactive and KCNQ2 enhance inactive.
For COc1ccccc1N1CCN(/N=C/c2cccc(OC)c2OC)CC1 the results were KCNQ2 block -7.3 and KCNQ2 enhance inactive.
Screening CCOc1ccc2oc(C(=O)NC3CCN(Cc4ccccc4)CC3)c(C)c2c1 returned KCNQ2 block inactive and KCNQ2 enhance inactive.
COc1ccc(-c2nc(SC(C)C(=O)NCC3CCCO3)n[nH]2)cc1 (stereo not drawn) was read as KCNQ2 block inactive.
CC1(C)Cc2c(cnn2-c2cccc(F)c2)C(NC(=O)CSc2ccccn2)C1 (stereo not drawn) was read as KCNQ2 block inactive.
Screening O=C(CCc1nc2ccccc2s1)OCC(=O)c1ccc[nH]1 returned KCNQ2 block inactive and KCNQ2 enhance inactive.
`CCn1c(SCC(=O)NC(C)(C)C)nnc1-c1ccccn1` gave KCNQ2 block inactive and KCNQ2 enhance inactive.
For Cc1ccc(SCCNC(=O)/C=C/c2ccc([N+](=O)[O-])cc2)cc1 the results were KCNQ2 block inactive and KCNQ2 enhance 6.2.
Screening CC(=O)c1cccc(N(C(=O)CNC(=O)c2cccs2)C(C(=O)NCC2CCCO2)c2ccccc2)c1 (stereo not drawn) returned KCNQ2 block inactive.
For Cc1nc(NC(=O)CN2CCC(O)(c3ccc(F)cc3)CC2)sc1C the results were KCNQ2 block inactive.
Cc1ccc(/C=C/C(=O)c2ccccc(=O)c2O)c(C)c1 was read as KCNQ2 block inactive and KCNQ2 enhance 5.9.
Screening CS(=O)(=O)N1CCC(Oc2ccccc2C(=O)N2CCN(CC3CC3)CC2)CC1 returned KCNQ2 block inactive and KCNQ2 enhance inactive.
COc1ccc(S(=O)(=O)N2CCCCCC2)cc1C(=O)N(C)Cc1ccc(OC)c(OC)c1OC was read as KCNQ2 block inactive and KCNQ2 enhance inactive.
`Cc1ccc(-c2csc(NC(=S)NC(=O)c3ccco3)n2)cc1` gave KCNQ2 block inactive and KCNQ2 enhance 11.
